Results on seven compounds are retold here after ChEMBL document CHEMBL1961873, “Compounds: GSK PKIS; Assays: Nanosyn kinase panel” (2012).

SMILES strings stand for the structures.

Assay [1] deals with Serine/threonine-protein kinase MARK2 (Homo sapiens) (UniProt Q7KZI7). Conditions: at 1 µM.
For assay [2], the target named is PAS domain-containing serine/threonine-protein kinase (Homo sapiens) (UniProt Q96RG2). Conditions: at 0.1 µM.
For assay [3] the target is unchanged. Conditions: at 1 µM.
Assay [4] addresses Phosphorylase b kinase gamma catalytic chain, skeletal muscle/heart isoform (Homo sapiens) (UniProt Q16816). Conditions: at 0.1 µM.
The target is the same in assay [5]. Conditions: at 1 µM.
The target in assay [6] is T1, Phosphorylase b kinase gamma catalytic chain, liver/testis isoform (Homo sapiens) (UniProt P15735).
T1 sequence (whole entry): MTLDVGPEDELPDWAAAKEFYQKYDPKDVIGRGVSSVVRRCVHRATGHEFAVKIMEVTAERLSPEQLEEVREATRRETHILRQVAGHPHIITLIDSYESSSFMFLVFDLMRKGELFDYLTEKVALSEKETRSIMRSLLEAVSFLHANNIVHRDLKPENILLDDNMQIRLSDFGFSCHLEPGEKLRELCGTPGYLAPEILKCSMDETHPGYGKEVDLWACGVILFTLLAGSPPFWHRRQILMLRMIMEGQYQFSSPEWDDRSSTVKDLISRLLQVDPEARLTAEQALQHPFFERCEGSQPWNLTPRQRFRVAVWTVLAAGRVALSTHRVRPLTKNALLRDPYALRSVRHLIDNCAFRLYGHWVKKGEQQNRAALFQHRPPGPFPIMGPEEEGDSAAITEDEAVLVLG
Particulars: at 0.1 µM.

Assay [7] has as its target T1, Phosphorylase b kinase gamma catalytic chain, liver/testis isoform (Homo sapiens). Particulars: at 1 µM.
For assay [8], the target named is Serine/threonine-protein kinase pim-1 (Homo sapiens) (UniProt P11309). Conditions: at 0.1 µM.
Sequence of Serine/threonine-protein kinase pim-1 (Homo sapiens) (P11309 whole entry, looked up): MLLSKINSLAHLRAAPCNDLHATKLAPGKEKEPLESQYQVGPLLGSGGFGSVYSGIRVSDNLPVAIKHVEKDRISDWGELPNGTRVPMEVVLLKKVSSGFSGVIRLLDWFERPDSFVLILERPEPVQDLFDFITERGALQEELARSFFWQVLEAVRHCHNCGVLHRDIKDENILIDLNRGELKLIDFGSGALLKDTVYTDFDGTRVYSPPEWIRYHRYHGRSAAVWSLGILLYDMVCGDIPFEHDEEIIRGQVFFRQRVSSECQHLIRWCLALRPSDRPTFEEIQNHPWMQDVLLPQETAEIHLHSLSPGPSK
The target is the same in assay [9]. Conditions: at 1 µM.
For assay [10], the target named is Serine/threonine-protein kinase pim-2 (Homo sapiens) (UniProt Q9P1W9). Conditions: at 0.1 µM.
Sequence of Serine/threonine-protein kinase pim-2 (Homo sapiens) (Q9P1W9 whole entry, looked up): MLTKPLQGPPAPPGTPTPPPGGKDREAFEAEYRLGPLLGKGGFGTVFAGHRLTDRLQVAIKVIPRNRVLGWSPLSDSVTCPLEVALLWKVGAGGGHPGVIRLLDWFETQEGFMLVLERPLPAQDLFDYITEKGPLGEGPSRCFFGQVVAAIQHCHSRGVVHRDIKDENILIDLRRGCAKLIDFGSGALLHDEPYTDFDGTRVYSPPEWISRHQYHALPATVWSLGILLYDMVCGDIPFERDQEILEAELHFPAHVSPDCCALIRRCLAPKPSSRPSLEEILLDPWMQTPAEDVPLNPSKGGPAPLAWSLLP
Assay [11] has the same target. Conditions: at 1 µM.
In assay [12] the target is Serine/threonine-protein kinase pim-3 (Homo sapiens) (UniProt Q86V86). Particulars: at 0.1 µM.
The target is the same in assay [13]. Particulars: at 1 µM.
Assay [14] has as its target T2, MAP kinase-activated protein kinase 5 (Homo sapiens) (UniProt Q8IW41).
T2 sequence (whole entry): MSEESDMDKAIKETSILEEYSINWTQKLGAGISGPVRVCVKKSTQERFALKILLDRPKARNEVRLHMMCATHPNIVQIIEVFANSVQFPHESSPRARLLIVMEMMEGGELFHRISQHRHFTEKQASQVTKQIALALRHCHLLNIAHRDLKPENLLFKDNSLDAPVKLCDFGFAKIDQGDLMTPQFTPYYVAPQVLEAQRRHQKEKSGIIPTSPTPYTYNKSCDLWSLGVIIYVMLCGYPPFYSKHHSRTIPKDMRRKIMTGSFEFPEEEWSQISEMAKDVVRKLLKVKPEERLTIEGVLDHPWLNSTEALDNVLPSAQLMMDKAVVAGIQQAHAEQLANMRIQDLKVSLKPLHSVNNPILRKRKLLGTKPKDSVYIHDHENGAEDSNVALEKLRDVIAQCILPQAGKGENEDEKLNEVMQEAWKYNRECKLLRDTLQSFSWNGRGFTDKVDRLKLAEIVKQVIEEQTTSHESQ
Particulars: at 0.1 µM.

Assay [15] deals with T2, MAP kinase-activated protein kinase 5 (Homo sapiens). Conditions: at 1 µM.
In assay [16] the target is Serine/threonine-protein kinase SIK1 (Homo sapiens) (UniProt P57059). Conditions: at 0.1 µM.
Sequence of Serine/threonine-protein kinase SIK1 (Homo sapiens) (P57059 whole entry): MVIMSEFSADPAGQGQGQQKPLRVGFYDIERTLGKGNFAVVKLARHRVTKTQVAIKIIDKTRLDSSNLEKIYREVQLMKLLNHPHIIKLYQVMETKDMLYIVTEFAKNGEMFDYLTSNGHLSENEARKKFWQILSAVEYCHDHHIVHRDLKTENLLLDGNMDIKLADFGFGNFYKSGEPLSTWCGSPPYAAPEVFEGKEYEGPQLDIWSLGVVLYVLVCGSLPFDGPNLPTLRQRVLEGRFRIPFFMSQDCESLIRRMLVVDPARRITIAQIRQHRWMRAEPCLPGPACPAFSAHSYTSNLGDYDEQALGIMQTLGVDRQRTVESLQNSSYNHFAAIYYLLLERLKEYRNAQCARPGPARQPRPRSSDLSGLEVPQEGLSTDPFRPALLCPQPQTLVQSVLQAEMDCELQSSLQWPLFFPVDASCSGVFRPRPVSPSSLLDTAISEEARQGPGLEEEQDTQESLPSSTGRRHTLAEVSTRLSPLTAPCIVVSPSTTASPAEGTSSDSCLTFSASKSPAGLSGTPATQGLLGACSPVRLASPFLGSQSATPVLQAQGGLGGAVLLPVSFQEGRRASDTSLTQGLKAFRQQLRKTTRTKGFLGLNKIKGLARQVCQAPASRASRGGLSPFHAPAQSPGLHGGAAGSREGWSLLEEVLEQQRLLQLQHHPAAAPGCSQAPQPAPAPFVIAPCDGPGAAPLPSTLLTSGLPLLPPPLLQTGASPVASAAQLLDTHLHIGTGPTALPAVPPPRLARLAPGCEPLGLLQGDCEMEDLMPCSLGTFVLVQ
Assay [17] has the same target. Particulars: at 1 µM.
The target of assay [18] is Serine/threonine-protein kinase SIK2 (Homo sapiens) (UniProt Q9H0K1). Particulars: at 0.1 µM.
Sequence of Serine/threonine-protein kinase SIK2 (Homo sapiens) (Q9H0K1 whole entry, looked up): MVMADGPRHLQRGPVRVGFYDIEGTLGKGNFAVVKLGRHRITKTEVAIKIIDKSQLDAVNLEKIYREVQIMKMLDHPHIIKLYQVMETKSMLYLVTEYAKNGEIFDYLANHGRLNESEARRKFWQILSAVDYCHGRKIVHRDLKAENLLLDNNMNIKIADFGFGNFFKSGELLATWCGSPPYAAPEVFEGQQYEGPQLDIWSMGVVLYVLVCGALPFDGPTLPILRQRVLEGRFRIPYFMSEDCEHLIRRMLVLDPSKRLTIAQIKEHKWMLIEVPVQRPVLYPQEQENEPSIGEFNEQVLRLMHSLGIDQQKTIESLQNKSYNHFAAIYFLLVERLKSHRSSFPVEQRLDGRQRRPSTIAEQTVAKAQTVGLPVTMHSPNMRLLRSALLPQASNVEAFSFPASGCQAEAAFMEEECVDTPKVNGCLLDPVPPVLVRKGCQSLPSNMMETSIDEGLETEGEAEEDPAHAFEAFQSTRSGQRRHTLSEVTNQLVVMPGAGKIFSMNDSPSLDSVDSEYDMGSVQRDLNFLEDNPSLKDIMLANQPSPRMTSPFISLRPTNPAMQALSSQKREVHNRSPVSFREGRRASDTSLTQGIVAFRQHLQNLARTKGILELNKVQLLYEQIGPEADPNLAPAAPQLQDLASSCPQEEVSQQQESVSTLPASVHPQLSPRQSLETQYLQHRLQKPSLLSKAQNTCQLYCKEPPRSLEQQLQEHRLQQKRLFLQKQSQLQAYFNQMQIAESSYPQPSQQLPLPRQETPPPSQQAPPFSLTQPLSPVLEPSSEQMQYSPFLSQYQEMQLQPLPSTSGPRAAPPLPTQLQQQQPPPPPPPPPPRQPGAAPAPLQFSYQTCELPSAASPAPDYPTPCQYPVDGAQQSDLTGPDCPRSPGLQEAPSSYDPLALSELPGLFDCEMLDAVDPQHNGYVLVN
The target is the same in assay [19]. Conditions: at 1 µM.
The target in assay [20] is T3, Serine/threonine-protein kinase TBK1 (Homo sapiens) (UniProt Q9UHD2).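 Also: values are the mean TBK1 inhibition, taken from the GSK PKIS screening data.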
T3 sequence (whole entry): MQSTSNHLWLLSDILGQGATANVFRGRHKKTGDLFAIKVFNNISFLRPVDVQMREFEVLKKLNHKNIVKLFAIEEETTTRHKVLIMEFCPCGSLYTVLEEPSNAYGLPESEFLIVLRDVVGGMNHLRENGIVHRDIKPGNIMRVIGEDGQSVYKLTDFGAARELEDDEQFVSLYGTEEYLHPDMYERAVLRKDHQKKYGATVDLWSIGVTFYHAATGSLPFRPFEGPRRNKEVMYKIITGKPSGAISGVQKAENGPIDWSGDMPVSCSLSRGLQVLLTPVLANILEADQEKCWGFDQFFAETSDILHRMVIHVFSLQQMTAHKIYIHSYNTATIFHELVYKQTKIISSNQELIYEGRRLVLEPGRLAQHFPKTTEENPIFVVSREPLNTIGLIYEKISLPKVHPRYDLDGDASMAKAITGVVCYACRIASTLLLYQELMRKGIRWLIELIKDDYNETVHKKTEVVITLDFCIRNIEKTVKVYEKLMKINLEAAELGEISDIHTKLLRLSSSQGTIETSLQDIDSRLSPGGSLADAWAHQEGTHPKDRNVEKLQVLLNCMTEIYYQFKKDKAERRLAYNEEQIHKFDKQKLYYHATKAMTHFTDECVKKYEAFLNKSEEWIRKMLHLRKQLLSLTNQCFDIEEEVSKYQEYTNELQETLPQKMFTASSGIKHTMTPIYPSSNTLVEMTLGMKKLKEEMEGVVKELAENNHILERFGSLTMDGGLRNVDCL
Conditions: at 0.1 µM.

Sequence of PAS domain-containing serine/threonine-protein kinase (Homo sapiens) (Q96RG2 whole entry, the tested form may be a part): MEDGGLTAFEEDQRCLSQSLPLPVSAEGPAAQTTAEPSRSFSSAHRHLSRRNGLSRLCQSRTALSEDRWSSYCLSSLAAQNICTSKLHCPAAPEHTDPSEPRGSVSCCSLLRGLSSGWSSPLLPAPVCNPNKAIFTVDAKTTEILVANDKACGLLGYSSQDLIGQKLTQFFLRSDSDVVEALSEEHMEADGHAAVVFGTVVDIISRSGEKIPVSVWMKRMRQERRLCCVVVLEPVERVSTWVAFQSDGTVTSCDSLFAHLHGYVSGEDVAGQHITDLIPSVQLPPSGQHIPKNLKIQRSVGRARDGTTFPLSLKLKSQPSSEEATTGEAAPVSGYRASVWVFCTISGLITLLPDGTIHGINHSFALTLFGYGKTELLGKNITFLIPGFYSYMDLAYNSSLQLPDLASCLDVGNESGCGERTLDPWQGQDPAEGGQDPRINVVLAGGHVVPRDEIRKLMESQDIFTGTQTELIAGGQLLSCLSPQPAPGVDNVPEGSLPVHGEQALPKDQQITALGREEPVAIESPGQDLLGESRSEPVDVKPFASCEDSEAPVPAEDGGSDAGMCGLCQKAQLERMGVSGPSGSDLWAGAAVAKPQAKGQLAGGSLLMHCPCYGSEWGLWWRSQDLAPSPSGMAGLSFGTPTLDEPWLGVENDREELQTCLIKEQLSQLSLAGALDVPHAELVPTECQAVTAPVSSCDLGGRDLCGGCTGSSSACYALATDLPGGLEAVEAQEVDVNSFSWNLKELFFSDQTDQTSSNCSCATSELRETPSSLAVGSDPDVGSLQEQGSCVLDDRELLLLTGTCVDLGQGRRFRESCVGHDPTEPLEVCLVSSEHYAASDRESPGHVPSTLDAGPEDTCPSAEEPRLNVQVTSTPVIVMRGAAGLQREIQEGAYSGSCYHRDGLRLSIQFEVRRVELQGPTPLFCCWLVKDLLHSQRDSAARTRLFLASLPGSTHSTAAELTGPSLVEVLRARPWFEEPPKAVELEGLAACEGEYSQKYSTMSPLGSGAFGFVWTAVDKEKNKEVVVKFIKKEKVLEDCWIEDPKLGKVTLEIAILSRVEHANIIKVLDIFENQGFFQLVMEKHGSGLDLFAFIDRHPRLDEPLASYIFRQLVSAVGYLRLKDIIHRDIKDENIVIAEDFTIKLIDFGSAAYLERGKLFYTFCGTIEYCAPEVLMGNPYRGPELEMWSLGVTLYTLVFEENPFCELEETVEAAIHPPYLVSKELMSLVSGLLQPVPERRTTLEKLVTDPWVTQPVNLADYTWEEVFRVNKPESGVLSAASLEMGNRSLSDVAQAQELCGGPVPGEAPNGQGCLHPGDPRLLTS
Sequence of Serine/threonine-protein kinase MARK2 (Homo sapiens) (Q7KZI7 whole entry, the tested form may be a part): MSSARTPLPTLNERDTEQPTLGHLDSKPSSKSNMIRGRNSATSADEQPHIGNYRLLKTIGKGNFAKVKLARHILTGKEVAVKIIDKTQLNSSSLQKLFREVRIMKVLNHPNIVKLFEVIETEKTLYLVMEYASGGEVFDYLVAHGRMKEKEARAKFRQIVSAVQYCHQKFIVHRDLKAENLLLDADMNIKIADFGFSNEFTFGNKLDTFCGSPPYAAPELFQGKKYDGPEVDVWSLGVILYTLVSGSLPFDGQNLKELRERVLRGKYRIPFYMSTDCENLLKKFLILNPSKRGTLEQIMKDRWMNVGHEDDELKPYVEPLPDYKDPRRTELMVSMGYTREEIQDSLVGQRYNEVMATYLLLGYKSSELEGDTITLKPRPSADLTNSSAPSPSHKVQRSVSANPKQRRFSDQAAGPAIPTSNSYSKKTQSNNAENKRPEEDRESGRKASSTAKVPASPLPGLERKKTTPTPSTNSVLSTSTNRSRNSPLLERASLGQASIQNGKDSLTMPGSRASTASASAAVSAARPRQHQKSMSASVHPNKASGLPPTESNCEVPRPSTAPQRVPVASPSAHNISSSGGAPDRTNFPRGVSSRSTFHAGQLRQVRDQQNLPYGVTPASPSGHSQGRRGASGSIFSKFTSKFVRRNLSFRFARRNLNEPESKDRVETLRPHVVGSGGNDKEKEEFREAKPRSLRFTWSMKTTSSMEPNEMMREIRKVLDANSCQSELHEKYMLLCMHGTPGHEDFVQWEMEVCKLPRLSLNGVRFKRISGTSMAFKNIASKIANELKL

In the case of `COc1ccc(-c2ccncc2)cc1C(N)=O`, the inhibition was 0.17% in [1]; -0.78% in assay [2]; -0.33% in [3]; 2.55% in assay [4]; 3.87% in assay [5]; 5.73% in assay [6]. The inhibition in [7] is 5.45%; in [8], 0.06%; in assay [9], 2.13%; in [10] it was -0.49%; in [11] it was -0.52%; in [12], -0.49%. Also, the inhibition in [13] turned out to be 3.33%; in [14], 1.23%; in assay [15], 1.1%; in assay [16] it was 3.59%; in assay [17] it was 9.53%; in [18], 3.27%. Besides, the values for the inhibition in [19] and in assay [20] were 4.53% and 2.55%, respectively.

`CC(C)=Cc1cccc2c1/C(=N/Nc1ccc(S(N)(=O)=O)cc1)C(=O)N2`: the inhibition in assay [1] was found to be 14.2%; in assay [2] it was 0.93%; in assay [3], 1.77%; in assay [4] it was 0.64%; in assay [5], 26.6%; in assay [6], 1.74%. Besides, the inhibition in assay [7] worked out at 8.45%; in assay [8] it was 1.05%; in assay [9], 1.77%; in assay [10], 0.72%; in assay [11], 0.68%; in assay [12], 1.74%. The inhibition in assay [13] stood at 3.98%; in assay [14], 0.48%; in assay [15] it was 2.48%; in assay [16] it was 3.24%; in assay [17], 11.2%; in assay [18], 4.69%. Also, the results for the inhibition in assay [19] and in [20] were 15.5% and 3.78%, respectively.

Regarding `Nc1nc(-c2ccc3c(c2)C(=Cc2cc(Br)c(O)c(Br)c2)C(=O)N3)cs1`, the inhibition in [1] is 0.67%; in assay [2], -0.9%; in [3], -1.85%; in [4], 3.78%; in assay [5], 5.21%; in assay [6] it was -3.21%. For the same compound, the inhibition in assay [7] is -2.57%; in [8], 3.74%; in assay [9], 25.6%; in assay [10], 10.8%; in assay [11], 50.1%; in [12], 5.73%. The inhibition was 42.7% in assay [13]; -1.39% in assay [14]; -0.3% in assay [15]; -3.45% in assay [17]; -0.64% in assay [19]; 0.67% in [20].

With `CCn1c(-c2nonc2N)nc2c(C#CC(C)(C)O)nc(CN3CCCC3)cc21`, the inhibition in assay [1] was 10%; in assay [2], 0.49%; in assay [3], 1.59%; in [4], 2.9%; in [5], 2.56%; in [6], -2.3%. Also, the inhibition is -1.9% in assay [7]; 0.28% in assay [8]; -0.73% in [9]; 0.26% in assay [10]; 1.6% in assay [11]; -0.35% in assay [12]. In addition, the inhibition in assay [13] was 0.7%; in assay [14] it was -0.65%; in assay [15] it was -1.46%; in assay [16], -1.04%; in [17] it was 0.38%; in assay [18], -6.78%. The inhibition in assay [19] was -1.41%; in assay [20], 1.77%.

Take `CC1=C(C(=O)Nc2ccc3[nH]ncc3c2)C(c2ccc(Cl)c(Cl)c2)CC(=O)N1` (stereo not drawn): the inhibition in [1] is 3.36%; in assay [2], -0.49%; in [3] it was -1.74%; in assay [4] it was 1.04%; in [5] it was 2.45%; in assay [6] it was 2.86%. Moreover, the inhibition in [7] is -0.26%; in [8], -0.12%; in assay [9], 0.22%; in assay [10], 0.05%; in [11], -1.37%; in [12], -0.64%. Besides, the inhibition in assay [13] was -1.31%; in [14] it was 0.08%; in [15] it was -1.02%; in assay [16] it was 6.5%; in [17], 2.84%; in assay [18], -0.93%. Also, the values for the inhibition in assay [19] and in [20] were 2.87% and -0.19%, respectively.

Consider `Cc1ccc(C(=O)NC2CCCCC2)cc1-c1ccc(C(=O)NCC2CC2)cc1`, for which the inhibition in assay [1] was 0.99%; in assay [2], 1.33%; in assay [3] it was -0.83%; in assay [4] it was 0.53%; in assay [5], -0.89%; in [6], 3.98%. Moreover, the inhibition in assay [7] is 1.55%; in [8] it was -0.39%; in [9] it was 0.56%; in [10], 1.02%; in [11], 1.66%; in [12], 22.2%. Also, the inhibition in assay [13] is -1%; in assay [14], 0.69%; in assay [15] it was -0.72%; in [16], 3.08%; in [17], 8.02%; in [18] it was 2.73%. In addition, the inhibition is 1.96% in assay [19] and 1.75% in assay [20].

For `Cc1ccc(NC(=O)c2ccnc(N3CCCC3)c2)cc1-c1ccc(C(=O)NCC2CC2)cc1`, the inhibition was 6.34% in [1]; -0.05% in assay [2]; -1.71% in assay [3]; 6.43% in assay [4]; 11% in [5]; 5.9% in assay [6]. Moreover, the inhibition in assay [7] is 5.73%; in assay [8], 0.89%; in assay [9], 1.92%; in [10], -2.62%; in assay [11] it was -1.68%; in assay [12], -0.52%. In addition, the inhibition in assay [13] came to 1.15%; in [14], 1.02%; in assay [15], 1.69%; in assay [16], 1.07%; in assay [17], 8.28%; in assay [18], 0.28%. The inhibition in assay [19] came to 8.6%; in [20] it was 6.98%.
